Assay results published in the supplement of paper PMC9262897, “Low-cost anti-mycobacterial drug discovery using engineered E. coli” (Nature Communications, 2022).
Counter-ions that a name gives are not always drawn. ± gives the standard deviation of the averaged measurements.

Tested on: E. coli TESEC Mtb DapB
Test: growth (OD600 after 10 h); higher = more growth (less inhibition)
Conditions: arabinose induction (level): High; compound 0.1 mM; raw OD600 reference: median of DMSO wells […], cell-free background 0.041
Procedure: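 TESEC E. coli strains in which the native enzyme is deleted and replaced by arabinose-inducible Mtb Asd, DapB, CysH or TrpD, each grown in its selective medium. Strains were screened against the Prestwick library at 0.1 mM and 1% DMSO in 384-well format at low and high arabinose induction. Growth is read as OD600 after 10 h in triplicate.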

SMILES | growth
COc1ncnc(NS(=O)(=O)c2ccc(N)cc2)c1OC [Sulfadoxine] | 0.195 ± 0.0074
c1ccc(C2CN3CCSC3=N2)cc1 (stereo not given) [Tetramisole hydrochloride] | 0.203 ± 0.02
CCCC1O[C@@H]2C[C@H]3[C@@H]4CCC5=CC(=O)C=C[C@]5(C)[C@H]4[C@@H](O)C[C@]3(C)[C@]2(C(=O)CO)O1 (stereo not given in full) [Budesonide] | 0.167 ± 0.0066
COc1cc2ncnc(Nc3ccc(F)c(Cl)c3)c2cc1OCCCN1CCOCC1 [Gefitinib] | 0.207 ± 0.012
C[C@H]1C[C@@H]2[C@H]([C@@H](O)C[C@@]3(C)[C@H]2CC[C@]3(O)C(=O)CO)[C@@]2(C)C=CC(=O)C=C12 [Methylprednisolone, 6-alpha] | 0.175 ± 0.0055
C[C@@H](O)[C@H]1C(=O)N2C(C(=O)O)=C(SCCNC=N)C[C@H]12 [Imipenem] | 0.198 ± 0.012
CC(=O)Oc1ccccc1C(=O)Nc1ncc([N+](=O)[O-])s1 [Nitazoxanide] | 0.0545 ± 0.0006
CC[C@H](C)[C@H](N)C1=N[C@H](C(=O)N[C@@H](CC(C)C)C(=O)N[C@H](CCC(=O)O)C(=O)N[C@H](C(=O)N[C@H]2CCCCNC(=O)[C@H](CC(N)=O)NC(=O)[C@@H](CC(=O)O)NC(=O)[C@H](Cc3cnc[nH]3)NC(=O)[C@@H](Cc3ccccc3)NC(=O)[C@H]([C@@H](C)CC)NC(=O)[C@@H](CCCN)NC2=O)[C@@H](C)CC)CS1 [Bacitracin] | 0.266 ± 0.033
c1ccc([C@H]2CN3CCSC3=N2)cc1 [Levamisole hydrochloride] | 0.182 ± 0.0088
CN(Cc1cnc2nc(N)nc(N)c2n1)c1ccc(C(=O)N[C@@H](CCC(=O)O)C(=O)O)cc1 (racemic) [Amethopterin (R,S)] | 0.192 ± 0.033
